HT1080-NT tox – kills 2HG-producing HT-1080-NT fibrosarcoma cells | HT-1080-NT fibrosarcoma viability, CellTiter-Glo ATP luminescence, 48 h | Potency, µM (series often up to 46.1 µM), for the others: at the highest dose activity, negative = less viability, actives largely listed as cytotoxic | actives 1.6% (n = 360,000) | AID 686970;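 note: NT is the 2HG producing partner of a matched IDH1 knockdown line; 0% = DMSO-treated cells and -100% = media-only wells without cells; nearly all actives have a fitted effect of over 55% in size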
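HT-1080-NT; 750 cells/well; 5% FBS RPMI; 48 h compound, 37 degrees C; CellTiter-Glo luminescence; curve fitting and curve-class assignment.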
ATXN2 expr inh – inhibitors of ATXN2 expression; HEK-293 ATXN2-luciferase reporter, luminescence, 24 h; Potency, µM (top dose mostly 57 µM), inactives show top-dose activity change, negative = inhibition, most hits filed as inhibitors; actives 0.72% (n = 360,000); AID 1745845; note: % is set by controls: 0 for no effect and ±100 for the full control effect; nearly all actives have a fitted effect of over 55% in size
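ATXN2-luciferase reporter cells (luciferase flanked by upstream and downstream ATXN2 gene portions) were treated 24 h at 37 °C with compounds at up to 57 uM. SteadyGlo luminescence gave expression; GF-AFC fluorescence gave viability.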
HepG2 tox – counter-screen for TGF-b inhibitors: cytotoxicity in HepG2 cells | HepG2 CAGA-GFP viability, ATP luminescence, 18 h | Potency, µM (highest dose often 46.1 µM), inactives show at the highest dose activity change, negative = cytotoxicity, most hits filed as cytotoxic | actives 0.76% (n = 410,000)
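HepG2 CAGA-GFP cells (1000/well, DMEM with 1% FBS) received compound, then TGF-beta at 500 pg/mL final, and were incubated 18 hours at 37 degrees C. Viability was read by CellTiter-Glo luminescence. Media-only wells were set as complete cell-killing and DMSO as no toxicity.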
ATXN viability – viability counter-screen for ATXN expression inhibitors. actives 0.49% (n = 400,000). Potency, µM (titrated, usually from 56.7 µM), actives largely listed as cytotoxic. S2 cells (HEK-293 line with an ATXN2-luciferase reporter) viability, CellTiter-Fluor protease fluorescence, 24 h. AID 651635; note: nearly all actives have a fitted effect of over 40% in size
HT1080 IDH1KD tx – toxicity to HT-1080 IDH1 knockdown cells (counter line); HT-1080 IDH1 knockdown viability, ATP luminescence, 48 h; Potency, µM (highest dose often 46.1 µM), inactives show at the top dose activity, negative = toxicity, hits mostly cytotoxic; actives 2% (n = 360,000); AID 686971;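 note: 0% = DMSO wells and -100% = cell-free medium wells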
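% activity derives from luminescence (CellTiter-Glo), normalised to DMSO and no-cell wells. HT-1080-IDH1KD cells, 750/well, had 48 h compound exposure at 37 °C.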
TGFb inhibitor – TGF-b pathway inhibition. HepG2 CAGA-GFP TGF-b/SMAD3 reporter, GFP fluorescence, 18 h; TGF-beta stimulated, 500 pg/mL final. Potency, µM (top dose mostly 46.1 µM), inactives show at the highest dose activity, negative = inhibition, actives largely listed as inhibitors. actives 1.2% (n = 410,000). AID 588855; note: % is set by controls: 0 for no effect and ±100 for the full control effect; nearly all actives have a fitted effect of over 65% in size
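Cell-based qHTS in HEPG2 carrying a CAGA-GFP Smad reporter; compounds added before 500 pg/mL final TGF-beta, 18 h incubation at 37 degrees C, GFP fluorescence quantified per cell by imaging cytometry.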
Starred values were filed as active, the others as inactive; ! = a repeat was not active. Most compounds without a hit are left out; they make up all but 3.8% or so of the library. Calls come from the whole dose curve; as a rule, active = well fitted curve in the direction sought with a large enough effect; inconclusive = small, poorly fitted or top-dose-only effect, or another doubt; inactive = no such curve, though single readings can be large; an effect the other way counts as inactive or inconclusive. Potency is the fitted concentration of half-maximal effect.

For CCCOc1ccc(/C=N/NC(=S)Nc2ccccc2[N+](=O)[O-])c(O)c1 the results were HT1080-NT tox 9.2µM*, ATXN2 expr inh inconclusive, HepG2 tox -19%, ATXN viability inconclusive, HT1080 IDH1KD tx 15µM* and TGFb inhibitor inconclusive.
Screening CCCCn1c(SCC(=O)Nc2cc(C)on2)nc2ccccc2c1=O returned HT1080-NT tox -12%, ATXN2 expr inh -25%, HepG2 tox 4µM*, ATXN viability inactive, HT1080 IDH1KD tx 0% and TGFb inhibitor -54%.
`CCC(=O)N1CCc2cc(S(=O)(=O)CCC(=O)Nc3ccc(OC(F)(F)F)cc3)ccc21` gave ATXN2 expr inh -22%, HepG2 tox -18%, ATXN viability inactive and TGFb inhibitor 11µM*.
`CC(C)c1ccc2oc(-c3ccc(NC(=O)c4cccc(Br)c4)cc3)nc2c1` gave ATXN2 expr inh -29%, HepG2 tox -39%, ATXN viability inconclusive and TGFb inhibitor -24%.
Screening CC1(Cc2ccccc2OC(F)(F)F)C(=O)Nc2ccc(OC(F)(F)F)cc21 (stereo unspecified) returned HT1080-NT tox inconclusive, ATXN2 expr inh inconclusive, HepG2 tox -106%, ATXN viability inconclusive, HT1080 IDH1KD tx 21µM* and TGFb inhibitor inconclusive.
For COc1ccc(-c2onc(C)c2-c2cscn2)c(O)c1 the results were HT1080-NT tox 9%, ATXN2 expr inh -30%, HepG2 tox -11%, ATXN viability inactive, HT1080 IDH1KD tx 5% and TGFb inhibitor 0%.
O=C(NNC(=O)c1ccccc1[N+](=O)[O-])Nc1ccc(Cl)cc1 was read as HT1080-NT tox 3%, ATXN2 expr inh 3%, HepG2 tox 2%, ATXN viability inactive, HT1080 IDH1KD tx 11% and TGFb inhibitor -9%.
For COCCC1CCCCN1Cc1nc(N2CCCCC2)c2cc(OC)c(OC)cc2n1 (stereo unspecified) the results were ATXN viability inactive.
For CCN(CC)c1ccc(/C=C/c2ccncc2)cc1 the results were HepG2 tox -38% and TGFb inhibitor 88%.
Screening Cn1cc(C2=C(c3cn(CCCSC(=N)N)c4ccccc34)C(=O)NC2=O)c2ccccc21 returned HepG2 tox 2µM* and TGFb inhibitor 0.71µM*.
For O=C(NCc1ccco1)c1ccc2c(c1)N(Cc1c(F)cccc1Cl)C(=O)c1ccccc1S2 the results were ATXN2 expr inh 10%, HepG2 tox -2%, ATXN viability inactive and TGFb inhibitor inconclusive.
For O=[N+]([O-])c1ccc(O)c(/C=N/Nc2ccccn2)c1 the results were HT1080-NT tox 12µM*, ATXN2 expr inh 2.8µM*, HepG2 tox -83%, ATXN viability inactive, HT1080 IDH1KD tx 10µM* and TGFb inhibitor inconclusive.
For O=CNc1cc(-c2ccc(C(=O)NC3CC3)cc2)cn2c(-c3ccccc3)cnc12 the results were HT1080-NT tox 6.5µM*, ATXN2 expr inh 0%, HepG2 tox -16%, ATXN viability inconclusive, HT1080 IDH1KD tx 5.8µM* and TGFb inhibitor -16%.
Oc1c(Br)cc(/C=N/Nc2ccc(Cl)nn2)cc1Br was read as HT1080-NT tox -1%, ATXN2 expr inh 11%, HepG2 tox 5%, HT1080 IDH1KD tx -10% and TGFb inhibitor 4%.
Screening O=C(c1cnn(-c2nccc(-c3ccccc3C(F)(F)F)n2)c1C1CC1)N1CCN(CCO)CC1 returned ATXN viability inactive.
`O=C1CC(c2nc3ccccc3n2CCCCOc2ccccc2)CN1c1ccccc1Cl` (stereo unspecified) gave ATXN2 expr inh inconclusive, HepG2 tox -45%, ATXN viability 28µM* and TGFb inhibitor inconclusive.
`Cc1ccc(C(=O)Nc2c(-c3cccs3)c(=O)c3ccccc3n2C)cc1` gave HT1080-NT tox inconclusive, ATXN2 expr inh -9%, HepG2 tox 14µM*, ATXN viability inconclusive, HT1080 IDH1KD tx inconclusive and TGFb inhibitor inconclusive.
`O=C(NN=Cc1c(O)ccc2ccccc12)c1ccc2c(c1)OCO2` gave HT1080-NT tox 5.8µM*, ATXN2 expr inh 3.2µM*, HepG2 tox -81%, ATXN viability inactive, HT1080 IDH1KD tx 5.2µM* and TGFb inhibitor inconclusive.
`Cc1ccc2cc(C#N)c(NCCNC(=S)NCCCN(C)C)nc2c1C` gave HT1080-NT tox 21µM*, HepG2 tox -11%, ATXN viability inconclusive, HT1080 IDH1KD tx inconclusive and TGFb inhibitor -23%.
For CC1CCN(CCCNC(=O)c2ccc3c(Cl)c4c(nc3c2)CCCC4)CC1 the results were HT1080-NT tox inconclusive, ATXN2 expr inh inconclusive, HepG2 tox -10%, ATXN viability inconclusive, HT1080 IDH1KD tx 21µM* and TGFb inhibitor -5%.
For COc1ccc(C(=O)N/C(=C/c2cccs2)c2nc3ccccc3[nH]2)cc1OC the results were HT1080-NT tox 5%, HepG2 tox -15%, ATXN viability inconclusive, HT1080 IDH1KD tx -2% and TGFb inhibitor -18%.
`O=C1/C(=C/c2ccccc2F)SC(=S)N1CC(=O)N1CCCCC1c1cccnc1` (stereo unspecified) gave HT1080-NT tox -2%, HepG2 tox 13µM*, ATXN viability inconclusive, HT1080 IDH1KD tx -10% and TGFb inhibitor inconclusive.
`Cc1ccc(NC(=O)CCCCCN2C(=O)c3ccccc3C2=O)nc1` gave HT1080-NT tox 7%, ATXN2 expr inh inconclusive, HepG2 tox -2%, ATXN viability inactive, HT1080 IDH1KD tx 5% and TGFb inhibitor 10%.
COC(=O)N/N=C/c1cccs1 was read as HT1080-NT tox 0%, ATXN2 expr inh -10%, HepG2 tox -11%, ATXN viability inactive, HT1080 IDH1KD tx 4% and TGFb inhibitor -5%.
`c1ccc(COc2ncnc3c2ncn3CCCN2CCN(Cc3cccc4ccccc34)CC2)cc1` gave HT1080-NT tox 16µM*, ATXN2 expr inh 22µM*, HepG2 tox -116%, ATXN viability inconclusive, HT1080 IDH1KD tx inconclusive and TGFb inhibitor inconclusive.
Screening CC(C)CN1CCN(C(=O)COC(=O)c2ccc(S(C)(=O)=O)c([N+](=O)[O-])c2)CC1 returned ATXN2 expr inh -27%, HepG2 tox 4.5µM*, ATXN viability 32µM* and TGFb inhibitor 4.5µM*.
CCOC(=O)c1c(NC(=O)COc2cccc(C(F)(F)F)c2)sc2c1CCC(C)C2 (stereo unspecified) was read as ATXN2 expr inh 7%, HepG2 tox 1%, ATXN viability inconclusive and TGFb inhibitor 2%.
For CC[n+]1c(/C=C/Nc2ccccc2)sc2ccccc21 the results were HT1080-NT tox -9%, ATXN2 expr inh -26%, HepG2 tox -18%, ATXN viability inactive, HT1080 IDH1KD tx -19% and TGFb inhibitor -15%.
`Nc1nc(C(=O)N2CCOCC2)nn1S(=O)(=O)c1ccc(Cl)cc1` gave HT1080-NT tox 12%, ATXN2 expr inh 2%, HepG2 tox -23%, ATXN viability inactive, HT1080 IDH1KD tx 6% and TGFb inhibitor -7%.
